Screens as filed in PubChem BioAssay.
Shiga toxin inh: inhibitors of Shiga toxin in Vero cells. 290,000 tested, 9.2% active. Vero cells, Shiga toxin protein synthesis inhibition reporter. inhibition, % at 38.7 µM; in the data active = inhibition mostly above about 28%, no sharp cut-off; inactive = mostly below about 43%; note: 0% is about no effect
Cycloheximide cs: affects cycloheximide protein synthesis inhibition readout, counter-screen | cell reporter, cycloheximide protein synthesis inhibition counterscreen | max response, % | 300,000 tested, 12% active | AID 2314; in the data active = max response mostly above about 13%, no sharp cut-off; inactive = mostly below about 14%; note: read at 38.3 µM for the half of the compounds with a filed dose; 0% is about no effect
Marburg entry inh: inhibitors of Marburg virus binding or cell entry | Potency, µM (series often up to 37.8 µM), for the others: at the highest dose activity change, negative = inhibition, hits mostly inhibitors | AID 540276 | 300,000 tested, 1.8% active | Marburg virus pseudotyped entry inhibition, cell reporter; calls by dose curve; tested in HEK293 cells; note: potency is the fitted concentration of half-maximal effect; % is set by controls: 0 for no effect and ±100 for the full control effect
LASV entry inh: Lassa virus entry inhibition. Lassa virus pseudotype entry inhibition, cell reporter. Potency, µM (doses to about 37.9 µM), without a hit: at the top dose activity change, negative = inhibition, usual class: inhibitors. 300,000 tested, 1.2% active. AID 540256; calls by dose curve; tested in HEK293 cells; note: potency is the fitted concentration of half-maximal effect; % is set by controls: 0 for no effect and ±100 for the full control effect; nearly all actives have a fitted effect of over 50% in size
HCV inhibitor: blocks hepatitis C virus; Huh7.5.1 HCVcc-Cre infection, luciferase reporter, 44 h; Potency, µM (doses to about 41.8 µM), without a hit: top-dose activity change, negative = inhibition, hits mostly inhibitors; 340,000 tested, 3.4% active; active = well fitted inhibition curve with a large enough effect; inconclusive = small, poorly fitted or top-dose-only effect, or another doubt; inactive = no such curve, though single readings can be large or run the other way; note: potency is the fitted concentration of half-maximal effect; % is set by controls: 0 for no effect and ±100 for the full control effect
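Luciferase read-out (15 sec integration) after a 15 min room-temperature substrate step quantifies HCVcc-Cre infection. Cells, 1,000 per well, had compound added 4 h post-plating, then virus at ~0.5 moi, and were cultured 44 h.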
FMDV inh: foot and mouth disease virus antiviral activity; FMDV antiviral cell-based qHTS; Potency, µM (top dose mostly 57.9 µM), for the others: at the highest dose activity change, negative = inhibition, most hits filed as inhibitors; 410,000 tested, 1.2% active; calls by dose curve; tested in HEK293T cells; note: read-out not given here; potency is the fitted concentration of half-maximal effect; % is set by controls: 0 for no effect and ±100 for the full control effect; nearly all actives have a fitted effect of over 45% in size
* marks the source's active call; other numbers are inactive results; ? = inconclusive; / = no result shown; + = active, no number; [ ] = remark or other dose. Rows were chosen to be rich in hits. Some 13% of all compounds tested hit in one or more screens of this group.

SMILES	Shiga toxin inh	Cycloheximide cs	Marburg entry inh	LASV entry inh	HCV inhibitor	FMDV inh
COc1cccc(N=Nc2c(N)[nH][nH]c2=O)c1	59*	55*	1%	?	?	1%
O=C(Nc1nnc(-c2ccncc2)o1)c1ccc(Br)s1	36	35	8.9µM*	?	?	84%
Cc1ccc(OCc2ccc(C(=O)NCc3cccnc3)cc2)cc1C	52*	33*	8.9µM*	7.9µM*	?	-16%
CC(=O)Oc1c(/C=C(\C#N)C(N)=O)[nH]c2ccccc12	11	22	?	16µM*	?	-9%
O=C(O)c1sccc1Oc1ccc(NS(=O)(=O)c2cccc(F)c2)cc1	-12	5	0%[46.1 µM]	6%[46.1 µM]	16%	1%
Cc1ccccc1NC(=O)COC(=O)c1n[nH]c(=O)c2ccccc12	/	/	-1%	17%	-4%	3%
O=C(CN1CCOCC1)Nc1nc(-c2ccc3c(c2)CCN3S(=O)(=O)c2ccccc2)cs1	-15	8	?	?	3.5µM*	22µM*
COc1ccc(-n2nc3c(c2NC(=O)C2CC2)CS(=O)(=O)C3)cc1	11	-1	?	6%	15%	-18%
CCC(=O)N1CCN(c2nc3c(C)cccc3s2)CC1	/	/	/	3%[46.1 µM]	/	31%
CSc1nnc(C)c(=O)n1COC(=O)c1ccc([N+](=O)[O-])cc1	16	-3	15%[46.1 µM]	-12%[46.1 µM]	5%	-10%
O=C(COc1ccccc1)Nc1ncn[nH]1	46*	21*	8%	/	11%	2%
CCN(CC)S(=O)(=O)c1ccc2nc(NC(=O)c3cccs3)sc2c1	65*	48*	9%[46.1 µM]	18%	3%	48%
CCCOC(=O)c1c(N)sc(C(=O)OCC)c1C	+	37*	36%	-19%	-30%	56%
CCOC(=O)N1CCN(C(=O)c2ccc3oc(CCc4ccccc4)nc3c2)CC1	/	/	/	/	/	8%
Cc1ccc(SC2CCN(C(=O)C3CCC(=O)N(C4CC4)C3)CC2)cc1 (stereo unspecified)	49*	27	/	/	?	-14%
O=C(/C=C1\NC2(CCCC2)Cc2ccccc21)C(=O)N/N=C/c1ccccc1O	31	23*	11µM*	15µM*	?	4%
COC(=O)C1C(O)=C(C=Nc2ccc3ccccc3c2)C(=O)CC1(C)C (stereo unspecified)	17	15*	/	/	7%	-9%
Cc1cc(/C=N/N2CCN(C)CC2)c(C)n1-c1ccccc1F	39	21	-2%	3%	23%	0%
O=C(Cc1n[nH]c(=O)c2ccccc12)NCc1ccccn1	27	2	-5%	15%	12%	0%
O=C(C1CCCN(Cc2ccc(Br)cc2)C1)N1CCCCC1 (stereo unspecified)	-1	-4	/	/	11µM*	?
COc1ccc(C2CC(c3ccc(Cl)cc3)=NN2C(=O)c2cccc([N+](=O)[O-])c2)cc1 (stereo unspecified)	14	19*	-12%	?	-2%	1%
Clc1ccc(CSc2nccn2Cc2ccccc2)cc1	0	1	?	-24%	?	-26%
Cc1ccc(C)c(Nc2nc3ccc(C)cc3n3cnnc23)c1	-3	-1	-22%	?	?	-11%
CC(=O)Nc1ccc(NC(=O)C(=O)c2cn(CC(=O)N3CCCC3)c3ccccc23)cc1	23	-1	1%	4%	/	-6%
COc1ccc(/C(N)=N/OC(=O)c2cc(-c3ccccc3)nc3ccccc23)cc1	-24	0	-24%	-5%	-17%	-6%
SMILES	Shiga toxin inh	Cycloheximide cs	Marburg entry inh	LASV entry inh	HCV inhibitor	FMDV inh
CC(=O)Nc1ccc(C(=O)CCl)cc1	/	/	3%	/	-24%	28µM*
CCOC(=O)c1ccc(NCc2ccncc2)cc1	/	/	-4%	16%	3%	0%
COC(=O)c1cc(/C=C/c2ccccc2)[nH]n1	25*	20*	/	/	7%	65%
Cc1cc(C)nc(SCCc2ccncc2)n1	22	11	-25%	5%	1%	-5%
Cc1cc(C)nc(SCc2ccc(C(=O)N/N=C/c3ccncc3)cc2)n1	-6	-1	4%[46.1 µM]	-2%[46.1 µM]	-11%	-6%
CCN1CCN(c2cc(C(C)(C)C)nc3c(-c4ccccc4)c(C)nn23)CC1	9	-1	?	?	4µM*	-8%
CCN(CC)CCNC(=O)c1c(C)n(-c2ccccc2)c2cc(Br)c(OC)cc12	-25	-7	?	7.3µM*	?	-20%
Cn1c(=O)c2c(nc(Br)n2Cc2ccc3ccccc3c2)n(C)c1=O	-19	-4	-19%	-18%	?	14µM*
O=Cc1c(Sc2ccccc2)nc2ccccn2c1=O	4	1	?	?	-8%	?
CCCSc1nsc(NC(=O)CCC)n1	104*	37*	?	?	-6%	3%
COc1cc2ccccc2cc1C(=O)Nc1ccc(O)cc1	63*	44*	9%	?	?	29%
COc1ccc(C2CC(c3ccccc3)=NN2S(=O)(=O)c2ccccc2)cc1 (stereo unspecified)	55*	34*	/	/	13µM*	-3%
CS(=O)(=O)c1ccc(NCCN2CCOCC2)c([N+](=O)[O-])c1	9	-1	10%[46.1 µM]	-10%[46.1 µM]	4%	-3%
Fc1ccc(Cc2cn3cc(-c4ccccc4)nc3s2)cc1	/	/	?	-8%[46.1 µM]	/	-74%
CCOc1ccccc1OC(=O)c1cc2ccccc2oc1=O	21	20	0%	4%	4%	43%
Brc1cc(Cc2nnc(-c3ccccc3)o2)c(Br)s1	24	14*	?	1%[46.1 µM]	7%	5%
CCOc1ccccc1NC(=O)Nc1ccc(CC#N)cc1	28	17*	/	/	?	-4%
COc1ccc(CNC(=O)C2CCN(C(=O)c3cnn(-c4ccccc4)c3-n3cccc3)CC2)cc1	/	/	?	-26%[46.1 µM]	/	?
CC(/C=C(\C)Nc1ccccc1)=Nc1ccccc1	23	26*	?	/	17%	-10%
Clc1ccc2c(SCC3CO3)c3ccccc3nc2c1 (stereo unspecified)	/	/	?	20µM*	?	?
c1ccc2c(c1)NC(c1ccncc1)n1c-2nc2ccccc21 (stereo unspecified)	35	1	?	-18%	?	9%
Cc1ccc(NC(=O)c2cc3c(s2)CCCC3)cc1	104*	54*	15%[46.1 µM]	?	-16%	16%
CCOc1ccc(-c2cc(C(=O)N3CCN(C)CC3)c3ccccc3n2)cc1	50*	38*	?	-29%	-12%	8%
Cc1ccc(NC(=O)c2sc3ncnc(N4CCN(c5ccccn5)CC4)c3c2C)c(C)c1	24	7	/	/	?	-13%
COC(=O)c1cc(=O)n(Cc2ccco2)c(=Nc2ccc(F)c(Cl)c2)s1	-14	-5	/	/	?	?
